Consider 17 molecules from article PMC9911399, “Two distinct binding modes provide the RNA-binding protein RbFox with extraordinary sequence specificity”.

Residue numbers refer to the chain shown, from its start. Whole data set: some 16,000 sequences, median “ka relative to ugcaugu” near 0.0091, cut for the highest 2% near 0.032. The full list was thinned out, with the highest values kept by preference.

B1: UGCGAUA (DNA:RNA)
RNA: GGGAGACCGGAAUUCAGAUUGUCCUGCGAUAUUAAAUCCCGUCGUAGCCACCA
DNA 1: CAATCTGAATTCCGGTCTCCC
DNA 2: TGGTGGCTACGACGGGATT
B2: UUGAGCA (DNA:RNA)
RNA: B1 RNA with G26U, C27G, G28A, A29G, U30C
DNA 1: CAATCTGAATTCCGGTCTCCC
DNA 2: TGGTGGCTACGACGGGATT
B3: CUUUUUG (DNA:RNA)
RNA: B1 RNA with U25C, G26U, C27U, G28U, A29U, A31G
DNA 1: CAATCTGAATTCCGGTCTCCC
DNA 2: TGGTGGCTACGACGGGATT
B4: UCAACCU (DNA:RNA)
RNA: B1 RNA with G26C, C27A, G28A, A29C, U30C, A31U
DNA 1: CAATCTGAATTCCGGTCTCCC
DNA 2: TGGTGGCTACGACGGGATT
B5: UACCUGU (DNA:RNA)
RNA: B1 RNA with G26A, G28C, A29U, U30G, A31U
DNA 1: CAATCTGAATTCCGGTCTCCC
DNA 2: TGGTGGCTACGACGGGATT
B6: AGGGCGU (DNA:RNA)
RNA: B1 RNA with U25A, C27G, A29C, U30G, A31U
DNA 1: CAATCTGAATTCCGGTCTCCC
DNA 2: TGGTGGCTACGACGGGATT
B7: GUUUUGU (DNA:RNA)
RNA: GGGAGACCGGAAUUCAGAUUGUCCGUUUUGUUUAAAUCCCGUCGUAGCCACCA
DNA 1: CAATCTGAATTCCGGTCTCCC
DNA 2: TGGTGGCTACGACGGGATT
B8: AAUCCAC (DNA:RNA)
RNA: B7 RNA with G25A, U26A, U28C, U29C, G30A, U31C
DNA 1: CAATCTGAATTCCGGTCTCCC
DNA 2: TGGTGGCTACGACGGGATT
B9: UGCAUUG (DNA:RNA)
RNA: B1 RNA with G28A, A29U, A31G
DNA 1: CAATCTGAATTCCGGTCTCCC
DNA 2: TGGTGGCTACGACGGGATT
B10: CCGUGCA (DNA:RNA)
RNA: B7 RNA with G25C, U26C, U27G, U29G, G30C, U31A
DNA 1: CAATCTGAATTCCGGTCTCCC
DNA 2: TGGTGGCTACGACGGGATT
B11: GGGUGCA (DNA:RNA)
RNA: B7 RNA with U26G, U27G, U29G, G30C, U31A
DNA 1: CAATCTGAATTCCGGTCTCCC
DNA 2: TGGTGGCTACGACGGGATT
B12: CUGUGCA (DNA:RNA)
RNA: B7 RNA with G25C, U27G, U29G, G30C, U31A
DNA 1: CAATCTGAATTCCGGTCTCCC
DNA 2: TGGTGGCTACGACGGGATT
B13: GGUGCAU (DNA:RNA)
RNA: B7 RNA with U26G, U28G, U29C, G30A
DNA 1: CAATCTGAATTCCGGTCTCCC
DNA 2: TGGTGGCTACGACGGGATT
B14: UCCUGCA (DNA:RNA)
RNA: B1 RNA with G26C, G28U, A29G, U30C
DNA 1: CAATCTGAATTCCGGTCTCCC
DNA 2: TGGTGGCTACGACGGGATT
B15: CGGUGCA (DNA:RNA)
RNA: B1 RNA with U25C, C27G, G28U, A29G, U30C
DNA 1: CAATCTGAATTCCGGTCTCCC
DNA 2: TGGTGGCTACGACGGGATT
B16: UGCAUUC (DNA:RNA)
RNA: B1 RNA with G28A, A29U, A31C
DNA 1: CAATCTGAATTCCGGTCTCCC
DNA 2: TGGTGGCTACGACGGGATT
B17: UGCAUUA (DNA:RNA)
RNA: B1 RNA with G28A, A29U
DNA 1: CAATCTGAATTCCGGTCTCCC
DNA 2: TGGTGGCTACGACGGGATT

The assay addresses T1, RBFOX1 RRM (Homo sapiens, UniProt Q9NWB1 109-208).
T1 sequence: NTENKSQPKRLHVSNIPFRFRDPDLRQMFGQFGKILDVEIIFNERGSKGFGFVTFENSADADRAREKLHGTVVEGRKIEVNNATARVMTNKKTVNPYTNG
Nature of the assay: EMSA; HiTS-Eq, 1 nM pool, 10 min; buffer printed only for the single-RNA assays: 10 mM Tris pH 7.5, 150 mM NaCl, 3.4 mM EDTA, 0.001% NP-40, 30 C. Particulars: tags: His6 N-terminal (pET28a); label: 5' 32P. The essentials:
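Purified wild-type or mutant RbFox RRM at increasing concentrations was equilibrated with 1 nM of 5′-radiolabelled RNA carrying 7 randomized nucleotides for 10 min in 50 µL. Unbound RNA was separated by 8% native PAGE and sequenced. Relative association constants came from read-count changes of each RNA species compared with the control reaction, normalised to the cognate motif.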
B1: the binding signal was 0.017 KA relative to UGCAUGU.

As to B2, the binding signal is 0.0174 KA relative to UGCAUGU. With B3 the figure was 0.0263 KA relative to UGCAUGU; with B4, 0.00233 KA relative to UGCAUGU; with B5, 0.0129 KA relative to UGCAUGU.

B6: the binding signal was 0.0222 KA relative to UGCAUGU. As to B7, the binding signal is 0.0195 KA relative to UGCAUGU. Turning to B8, the binding signal is 0.000933 KA relative to UGCAUGU.

As to B9, the binding signal was 0.0355 KA relative to UGCAUGU.

On to B10, for which the binding signal was 0.017 KA relative to UGCAUGU. In the case of B11, the binding signal was 0.0415 KA relative to UGCAUGU. Take B12: the binding signal was 0.0239 KA relative to UGCAUGU.

With B13, the binding signal is 0.0241 KA relative to UGCAUGU. Take B14: the binding signal was 0.0135 KA relative to UGCAUGU. As to B15, the binding signal was 0.0194 KA relative to UGCAUGU. Consider B16, for which the binding signal was 0.0105 KA relative to UGCAUGU. As for B17, the binding signal is 0.0146 KA relative to UGCAUGU.
